“And” between values parts separate entries of the source, which are not always exact repeats. Identical values can stand only once. About 83,000 compounds went through this panel and 20% of them were active in at least one assay; those are over-represented in the sample as a whole.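 How to read the values: 0–100, growth inhibition (40 = 60% inhibited); 0, no net growth; -100 to 0, cell death (-40 = 40% of starting cells died; -100 = all dead).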 The source made the active and inactive calls. How the source made its calls: active means growth percent below 10; inactive means the rest.

This assay relates to MDA-MB-468 breast. The assay is described as follows: NCI-60 one-dose screen, 48 h (100 = growth as untreated, 0 = no growth, -100 = all killed). Conditions: 10 µM unless noted.
On to `N#Cc1c(-c2cccs2)cc(-c2cccnc2)[nH]c1=O`, for which the growth was 101% (inactive).

Consider `CC(C)c1cccc(C#N)c1`, for which the growth was 99.4% (inactive).

Consider `CCNCCCn1c2c(c3cc(OC)c(OC)cc3c1=O)C(=O)c1cc(OC)cnc1-2`, for which the growth is 5.95% (active).

Take `N#CC1(C#N)C(c2cccs2)NC(c2cccs2)C1(C#N)C#N` (stereo not given): the growth was 104% (inactive).

As to `O=C(CSc1nc2ccc([N+](=O)[O-])cc2[nH]1)Nc1ccc(F)c(Cl)c1`, the growth is -14.9% (active).

With `O=S(=O)(NCCNc1nccc(-c2c(-c3cccc(F)c3)nc3occn23)n1)c1cccc2ccccc12`, the growth was 35.2% (inactive).

In the case of `O=C(Nc1ccc(Oc2ccc(NC(=O)Nc3ccc([N+](=O)[O-])cc3)cc2)cc1)Nc1ccc([N+](=O)[O-])cc1`, the growth is -3.83% (active).

For `CS(=O)(=O)c1nccc(-c2c(-c3cccc(OCCN4CCOCC4)c3)nc3sccn23)n1`, the growth is 37.6% (inactive).

Take `O=C1/C(=C/c2ccccc2[N+](=O)[O-])Oc2ccc(O)cc21`: the growth is 20.3% (inactive).

In the case of `Cc1ccc(NC(=O)c2ccccc2Cl)cc1`, the growth was 114% (inactive).

Take `Cc1ccc(-c2nc(C#N)c(S(=O)(=O)N(C)C)o2)cc1`: the growth is 81.6% (inactive).

For `CN(C)C(=S)SC(=S)N(C)C`, the growth is 91.4% (inactive) and 95.3% (inactive).

Take `COc1ccc(C2=Cn3c(CCC(=O)c4nc5ccccc5[nH]4)nnc3SC2)cc1`: the growth is 77.4% (inactive).

Turning to `O=C(CCc1nnc2sc(/C=C\c3ccccc3)nn12)c1nc2ccccc2[nH]1`, the growth is 76.7% (inactive).

On to `CC(=O)Nc1ccc(-n2cnc3cc(-c4ccc(OCCN5CCCCC5)cc4)ccc32)cc1`, for which the growth was 115% (inactive).

With `CC(C)NCC(O)c1ccc(O)c(O)c1` (stereo not given), the growth was 89.3% (inactive) and 104% (inactive) and 97.9% (inactive).

As to `COc1ccc(-n2c(=O)c3ccccc3n(Cc3ccc(C(=O)NO)cc3)c2=O)cc1`, the growth is 3.21% (active).

As for `Cc1ccc(C(C)C)c(OCc2ccc(C(=O)N/N=C/c3cccc(O)c3O)cc2)c1`, the growth is 75.7% (inactive).

Take `COc1cccc2c1CN(C(=O)c1ccc(O)c(C(=O)N3Cc4ccc(OCCC[P+](c5ccccc5)(c5ccccc5)c5ccccc5)cc4C3)c1)C2`: the growth was -2.86% (active).

`C=COC(=O)CCCCCCCCC`: the growth is 100% (inactive).

On to `N#C/C(=C\c1cccc2cnccc12)N1N=NC2C=CC=CC21` (stereo not given), for which the growth is 32.9% (inactive).

Consider `CCOc1cc(NC(=O)c2ccccc2)c(OCC)cc1N`, for which the growth was 112% (inactive).

`Nc1c(Cl)cc([N+](=O)[O-])cc1Br`: the growth was 92.3% (inactive).

Regarding `Nc1cc(-c2ccncc2)c[nH]c1=O`, the growth is 117% (inactive).

Regarding `CC1=C([Se]CC(OC(=O)[C@@H](CSSC(C)(C)C)NC(=O)C(C)(C)C)C(=O)NCCCCCC(=O)OCc2ccccc2)C(=O)c2ccccc2C1=O` (stereo not given in full), the growth was -21.9% (active).

In the case of `CS(=O)(=O)c1ccc(C(=O)N/N=C/c2ccc3c(c2)OCO3)cc1`, the growth was 109% (inactive).

Regarding `Cc1cc(Cc2ccccc2)c(O)c(Cc2ccccc2)c1`, the growth was 95.8% (inactive).

`COc1ccc2sc3c(NCCCN)nc4ccccc4c3c(=O)c2c1`: the growth was 48.6% (inactive).

Turning to `CCOc1ccc(N(C)c2ccc(/C=C/C3=[N+](C)c4ccccc4C3(C)C)cc2)cc1`, the growth was 6.26% (active).

For the compound `COC(=O)c1cc(=O)nc(N/N=C/c2ccc(C)cc2)s1`, the growth is 110% (inactive).

With `O=C(Nc1ccc(-c2nc3cc4ccccc4cc3[nH]2)cc1)c1cccc(Br)c1`, the growth was 48.3% (inactive).

As to `COc1ccc(/C(=C\c2cc(OC)c(OC)c(OC)c2)C(=O)Nc2nc3ccc(Cl)cc3s2)cc1`, the growth was 96.4% (inactive).

As for `O=S(=O)(c1ccc(NCSc2nc3ccccc3s2)cc1)c1ccc(NCSc2nc3ccccc3s2)cc1`, the growth was 95.8% (inactive).

As for `COc1ccc(/C=C2\COc3ccc(-c4ccccc4)cc3C2=O)c(OC)c1`, the growth was 57% (inactive).

`O=C(Nc1cccc(F)c1)c1cc(=O)[nH]c2cc(Br)ccc12`: the growth is 55.3% (inactive).

Take `Cc1ccc(-c2cc3nc(C(Cl)Cl)nc(-c4ccc(S(=O)(=O)N(C)C)cc4)n3n2)cc1`: the growth was 82% (inactive).

On to `COc1cccc(/C=C/C(=O)/C=C(/C=C/c2cccc(OC)c2OC)OB(F)F)c1OC`, for which the growth is 52.7% (inactive).

For the compound `CN(C)[C@@H]1C(=O)C(C(N)=O)=C(O)[C@@]2(O)C(=O)C3=C(O)c4c(O)cc(CN5CCc6ccccc6C5)c(Cl)c4C[C@H]3C[C@@H]12`, the growth is -46.8% (active).

With `Cc1cc(C)c(NC(=O)c2sc3nc4c(cc3c2N)CCCCCC4)c(C)c1`, the growth was 40.1% (inactive).

Consider `COc1ccc(N2C(=O)CC(c3cc(OC)c(OC)c(OC)c3)C3C2=NC(=O)N3C)cc1` (stereo not given), for which the growth was 98.9% (inactive).

(Values after PubChem BioAssay (NCI).)
